Compound activity as filed in PubChem.
iPSC survival up – increases survival of single human iPS cells; hiPSC single-cell survival, ATPlite luminescence; 100% = ROCK inhibitor wells, 0% = DMSO; survival enhancement, % at 20 µM; actives 0.044% (n = 360,000); AID 602274; in the data active = survival enhancement above about 18%;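 also: cells exposed to compounds for 16 hours before the ATP read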
TWEAK-Fn14 inh – inhibitors of TWEAK-Fn14 interaction signaling; TWEAK-stimulated Fn14 reporter cells, luciferase luminescence, 8 h; inhibition, % at 10 µM; actives 2% (n = 360,000); in the data active = inhibition above about 50%
HIF-2a inh – HIF-2a inhibition. AID 624352. inhibition, % at 18.8 µM. 786-0 RCC cells HIF-2a reporter, luciferase luminescence, overnight. actives 0.72% (n = 360,000);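 active = inhibition of the luminescence signal of 40% or more relative to plate controls, in a single-dose primary screen at 18.75 µM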
CF NFkB inh – inhibitors of cystic fibrosis induced NF-kB. KKLEB NF-kB-GFP reporter, PAF-induced, GFP fluorescence overnight. inhibition, % at 5 µM. actives 0.86% (n = 360,000). AID 588850;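 active = at least 50% inhibition at 5 µM, scaled per plate between neutral and stimulator controls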;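 also: PAF is a Pseudomonas aeruginosa culture filtrate used as stimulus; plate controls were PAF-stimulated DMSO wells for no effect and unstimulated DMSO wells for full effect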
LGR2 inh – Drosophila LGR2 receptor signaling inhibition; HEK293 LGR2, CRE-luciferase, bursicon-stimulated, 4 h; inhibition, % at 9.99 µM; actives 0.35% (n = 380,000); AID 720647;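 active = drop in luminescence signal, shown as inhibition above about 50% in the replicate tests, limit read from the data, passing the limit was not always enough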;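 also: agonist challenge used bursicon conditioned medium at about half maximal strength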
KKLEB cytotox – CF airway cell cytotoxicity counter-screen. KKLEB CF airway cells viability, ATPlite luminescence, overnight; hits give low values; cells stimulated with P. aeruginosa culture filtrate. activity change (cytotoxicity), % at 5 µM. actives 0.36% (n = 360,000);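 active = corrected activity change at or below -50% at 5 µM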
* = called active by the depositor. Only some compounds are listed: those with a hit (about 2.3% of all), similar ones and a draw of the others.

Results for Cc1cc(C)c(NS(=O)(=O)c2cccc3cccnc23)c(C)c1 ?
iPSC survival up: 1; TWEAK-Fn14 inh: -9; HIF-2a inh: 2; CF NFkB inh: -25; LGR2 inh: -7; KKLEB cytotox: 4

Results for C[C@H](CO)N1C[C@H](C)[C@H](CN(C)C(=O)CC2CC2)Oc2ncc(C#CC3CC3)cc2C1=O ?
LGR2 inh: -15

How did CCOC(=O)CCc1c(C)c2ccc(OCc3cc([N+](=O)[O-])ccc3OC)cc2oc1=O do in these assays?
iPSC survival up: 0; TWEAK-Fn14 inh: 4; HIF-2a inh: 18; CF NFkB inh: 3; KKLEB cytotox: -54*

What do the screens show for `CCCSc1cc(NCCOC(=O)CCC)c([N+](=O)[O-])c2nonc12`?
iPSC survival up: -1; TWEAK-Fn14 inh: 21; HIF-2a inh: 14; CF NFkB inh: -6; LGR2 inh: 6; KKLEB cytotox: -2

How did COCC(=O)Nc1ccc2c(c1)OC[C@H](C)N(C(=O)CC1CC1)C[C@H](C)[C@@H](OC)CN(C)C2=O do in these assays?
LGR2 inh: 3

Results for O=C(NCCCN1CCCCCC1)c1ccc2c(c1)NC(=O)C(N1CCOCC1)S2 (stereo not drawn) ?
iPSC survival up: -2; TWEAK-Fn14 inh: 82*; HIF-2a inh: 7; CF NFkB inh: 2; KKLEB cytotox: 4

How did CCc1ccc(-c2nc(-c3ccncc3)no2)cc1 do in these assays?
iPSC survival up: -3; TWEAK-Fn14 inh: 76*; HIF-2a inh: -35; CF NFkB inh: -4; KKLEB cytotox: -15

What do the screens show for `COc1cc(/C=C/C(=O)OCC(=O)NC(C)c2ccccc2)cc(OC)c1OC` (stereo not drawn)?
iPSC survival up: -2; TWEAK-Fn14 inh: 57*; HIF-2a inh: -2; CF NFkB inh: 2; LGR2 inh: -17; KKLEB cytotox: 9

What do the screens show for `C[C@H]1CN([C@@H](C)CO)C(=O)c2cc(C#CC3(O)CCCC3)cnc2O[C@@H]1CN(C)C(=O)CC1CC1`?
LGR2 inh: -14

How did COc1cc(C2C3=C(COC3=O)OC(C)(C)Oc3cc4c(cc32)OCO4)cc(OC)c1OC (stereo not drawn) do in these assays?
iPSC survival up: 4; TWEAK-Fn14 inh: -5; HIF-2a inh: 23; CF NFkB inh: 64*; LGR2 inh: -17; KKLEB cytotox: -40

What do the screens show for `C[C@H]1CN([C@@H](C)CO)S(=O)(=O)c2ccc(C#CC(C)(C)O)cc2O[C@@H]1CN(C)Cc1ccc(-c2ccccc2)cc1`?
LGR2 inh: 54*

Results for CCOC(=O)N1CCC2(CC1)CC(=O)c1cc(O)ccc1O2 ?
iPSC survival up: -2; TWEAK-Fn14 inh: 64*; HIF-2a inh: 2; CF NFkB inh: 7; KKLEB cytotox: -3

What do the screens show for `CCC(C)NC(=O)c1c(N)n(/N=C/c2ccccn2)c2nc3ccccc3nc12` (stereo not drawn)?
iPSC survival up: 4; TWEAK-Fn14 inh: 64*; HIF-2a inh: -16; CF NFkB inh: 2; LGR2 inh: 9; KKLEB cytotox: -4

What do the screens show for `CC1(c2ccccc2)CCC(=O)NC1` (stereo not drawn)?
iPSC survival up: 7; TWEAK-Fn14 inh: 6; HIF-2a inh: 8; CF NFkB inh: -23; LGR2 inh: 10; KKLEB cytotox: 10

What do the screens show for `CCOc1ccc(NC(=O)CCCc2cc(-c3ccc(OCC)cc3)on2)cc1`?
iPSC survival up: -1; TWEAK-Fn14 inh: -20; HIF-2a inh: 4; CF NFkB inh: -11; KKLEB cytotox: -15

Results for Fc1cccc(F)c1/C=C/c1ccc2ccccc2n1 ?
iPSC survival up: -3; TWEAK-Fn14 inh: 41; HIF-2a inh: -64; CF NFkB inh: -18; LGR2 inh: 67*; KKLEB cytotox: -19

Results for C#Cc1cccc(Nc2nc(NCc3ccccc3)nc3ccsc23)c1 ?
iPSC survival up: -1; TWEAK-Fn14 inh: 69*; HIF-2a inh: -164; CF NFkB inh: 25; LGR2 inh: -43; KKLEB cytotox: -23

Results for CCN1/C(=C/c2sc(-c3ccccc3C)c[n+]2C)Sc2ccccc21 ?
iPSC survival up: 0; TWEAK-Fn14 inh: 63*; HIF-2a inh: -76; CF NFkB inh: 34; LGR2 inh: 29; KKLEB cytotox: -36

How did CCOC(=O)C(=NC(C)CC)NNc1cccc(C(F)(F)F)c1 (stereo not drawn) do in these assays?
iPSC survival up: 1; TWEAK-Fn14 inh: 58*; HIF-2a inh: 0; CF NFkB inh: 3; LGR2 inh: 2; KKLEB cytotox: 6

Results for C[C@H]1CN([C@@H](C)CO)S(=O)(=O)c2ccc(/C=C/c3ccccc3)cc2O[C@H]1CN(C)C(=O)CN1CCOCC1 ?
LGR2 inh: 5

Results for Cc1sc2ncnc(Nc3ccccc3)c2c1C ?
iPSC survival up: -1; TWEAK-Fn14 inh: 2; HIF-2a inh: -55; CF NFkB inh: 2; KKLEB cytotox: 2

How did COc1ccc(/C=N/NC(=S)Nc2ccccc2[N+](=O)[O-])cc1O do in these assays?
iPSC survival up: 2; TWEAK-Fn14 inh: 93*; HIF-2a inh: -60; CF NFkB inh: 4; LGR2 inh: 38; KKLEB cytotox: -10

Results for O=C(C[C@H]1C[C@@H]2c3cc(NC(=O)Nc4ccccc4F)ccc3O[C@@H]2[C@@H](CO)O1)NCc1cc(F)ccc1F ?
LGR2 inh: 0

Results for CC(C)(C)c1ccc(-n2nc(C#N)c(Cl)cc2=O)cc1 ?
iPSC survival up: 0; TWEAK-Fn14 inh: 105*; HIF-2a inh: 92*; CF NFkB inh: 91*; LGR2 inh: 101*; KKLEB cytotox: -101*

What do the screens show for `CCOC(=O)C1=C(c2ccccc2)NC(SCC(=O)Nc2ccccc2C)=C(C#N)C1c1ccco1` (stereo not drawn)?
iPSC survival up: -3; TWEAK-Fn14 inh: 51*; HIF-2a inh: 21; CF NFkB inh: -12; KKLEB cytotox: 8

How did O=C(NCCn1cc(SCc2ccccc2)c2ccccc21)c1c(F)cccc1F do in these assays?
iPSC survival up: 0; TWEAK-Fn14 inh: 50*; HIF-2a inh: -108; CF NFkB inh: 15; LGR2 inh: 2; KKLEB cytotox: 3

How did Nc1ccc2oc(-c3ccccc3Cl)nc2c1 do in these assays?
iPSC survival up: -2; TWEAK-Fn14 inh: 51*; HIF-2a inh: 14; CF NFkB inh: -22; LGR2 inh: -25; KKLEB cytotox: 6

Results for O=C(C1CCC1)N1CC(=O)N2[C@@H](CO)[C@@H](c3ccc(C#CCc4ccccc4)cc3)[C@@H]2C1 ?
LGR2 inh: 1

What do the screens show for `CN=c1scc(-c2ccc([N+](=O)[O-])cc2)n1/N=C/c1ccco1`?
iPSC survival up: 0; TWEAK-Fn14 inh: 0; HIF-2a inh: -95; CF NFkB inh: -8; LGR2 inh: -57; KKLEB cytotox: 5

Results for COc1cccc(NC(=O)C[C@H]2CC[C@H]3[C@@H](COc4ccc(NC(=O)c5ccccc5F)cc4C(=O)N3C)O2)c1 ?
LGR2 inh: -4
